# In the library only some 1.6% were active in any assay of this set; here they are far more common.
# KCNQ2 pot = potentiators of rat KCNQ2 potassium channel. 0.54% of 310,000 active. B-score at 10 µM. Potassium voltage-gated channel subfamily KQT member 2 (Rattus norvegicus), O88943. AID 2239, 2010. CHO-K1 KCNQ2, FluxOR thallium flux fluorescence; stronger effect = higher value;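 active = fluorescence ratio B-score at least 3 SD of library B-scores, with initial fluorescence B-score within 3 of them, cut at about 5.3 in these data; same plate scores as AID 2156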;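 note: B-score of peak minus minimum over baseline fluorescence ratio after K+ and Tl+ stimulus; positive B-score means potentiation of KCNQ2 with more thallium influx and brighter signal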
# Target sequence (O88943 whole entry, looked up): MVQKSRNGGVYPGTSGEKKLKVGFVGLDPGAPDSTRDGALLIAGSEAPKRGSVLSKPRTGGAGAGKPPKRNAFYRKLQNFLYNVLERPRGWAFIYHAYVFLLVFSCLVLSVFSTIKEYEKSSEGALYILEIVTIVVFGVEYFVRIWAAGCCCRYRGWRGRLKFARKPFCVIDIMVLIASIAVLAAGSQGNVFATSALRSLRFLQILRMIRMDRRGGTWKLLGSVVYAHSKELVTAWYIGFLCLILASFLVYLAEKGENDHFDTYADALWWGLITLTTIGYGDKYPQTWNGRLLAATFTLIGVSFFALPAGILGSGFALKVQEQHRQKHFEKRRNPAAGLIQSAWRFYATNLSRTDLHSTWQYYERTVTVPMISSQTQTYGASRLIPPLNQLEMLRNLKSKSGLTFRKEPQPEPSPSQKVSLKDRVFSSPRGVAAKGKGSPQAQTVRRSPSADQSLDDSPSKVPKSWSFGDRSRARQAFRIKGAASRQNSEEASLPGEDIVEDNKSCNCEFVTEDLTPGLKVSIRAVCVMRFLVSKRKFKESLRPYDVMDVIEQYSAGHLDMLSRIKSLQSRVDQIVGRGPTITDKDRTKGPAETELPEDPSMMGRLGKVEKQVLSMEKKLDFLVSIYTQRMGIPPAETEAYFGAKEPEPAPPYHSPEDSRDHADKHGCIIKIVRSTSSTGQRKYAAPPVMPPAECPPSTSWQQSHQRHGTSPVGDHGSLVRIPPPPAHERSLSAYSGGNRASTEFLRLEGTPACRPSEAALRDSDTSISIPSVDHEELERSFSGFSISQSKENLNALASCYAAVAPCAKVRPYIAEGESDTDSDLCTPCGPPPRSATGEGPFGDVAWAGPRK
# KCNQ2 inh = rat KCNQ2 potassium channel inhibitors, primary screen, cell-based, CHO-K1, FluxOR thallium flux, B-score; 20 min; stronger effect = lower value; B-score at 10 µM; 1.1% of 310,000 active;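 active = fluorescence ratio B-score at most minus 3 library SDs, with starting brightness B-score within 2 library SDs, cut at about -5.5 in these data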
# Kir21 conf inh = mouse Kir2.1 channel blockers, retest, confirmation, cell-based, FluxOR thallium flux, duplicate. shares compounds with KCNQ2 pot. Kir2.1-expressing cells, FluxOR thallium flux fluorescence; stronger effect = lower value. Tl flux remaining, % of negative control (stronger effect = lower value), % at 10 µM. 41% of 2,300 active. AID 2032, 2009;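 active = Primary-screen hit whose thallium flux fell at least 3 control SD below untreated wells in both duplicates, with normal baseline fluorescence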;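 note: 0% = blank wells without stimulus and 100% = stimulated no-compound controls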
# HEK293 ctr = alters thallium flux in parental HEK293 cells, Kir2.1 counter-screen; AID 2105; 19% of 2,300 active; FluxOR thallium flux fluorescence; 0% = unstimulated blank wells; shares compounds with KCNQ2 pot; FluxOR signal as % of negative control (100 = no effect), % at 10 µM;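 active = dye signal at least 3 control SD above or below untreated wells in both duplicates, raw fluorescence within 3, either direction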;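 note: percent is based on the flux ratio of peak minus minimum fluorescence over baseline F0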
# CHO-K1 ctr = nonspecific thallium flux increase in parental CHO-K1, confirmation, counter-screen for KCNQ2 potentiator project, cell-based, FluxOR thallium flux, duplicate. shares compounds with KCNQ2 pot. parental CHO-K1 cells, FluxOR thallium flux fluorescence; zero = vehicle mean+3SD, 100% = vehicle-minus-blank window. activity increase over 3SD of controls, % at 10 µM. 43% of 1,200 active;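 active = signal rise of at least 3 SD above the untreated control mean, in both duplicate wells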;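 note: counter screen of KCNQ2 potentiator hits so any rise reflects channel-independent effects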
# KCNQ1 pot spec = human KCNQ1 channel potentiation off-target, confirmation, selectivity assay for KCNQ2 potentiator project, cell-based, CHO, FluxOR thallium flux. shares compounds with KCNQ2 pot. CHO KCNQ1 stable, FluxOR thallium flux fluorescence; beyond 3SD, as % of vehicle-control signal. activation over 3SD threshold, % at 10 µM. 28% of 1,200 active. AID 2283, 2010;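 active = fluorescence ratio rise of at least 3 SD of vehicle wells above their mean, in both replicate wells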;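 note: 0% = vehicle mean plus 3 SD and 100% = vehicle minus unstimulated blank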
# KCNQ2 pot confirm = rat KCNQ2 channel potentiators, confirmation, cell-based, CHO, FluxOR thallium flux, duplicate; 68% of 1,200 active; CHO-KCNQ2 cells, FluxOR thallium flux fluorescence; shares compounds with KCNQ2 pot; potentiation, less the hit threshold, % at 10 µM;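 active = fluorescence ratio rising 3 SD or more over the vehicle control mean in both replicates, plus primary screen hit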;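 note: peak minus minimum thallium fluorescence divided by baseline after K/Tl stimulus; 0% = vehicle mean plus 3 SD and 100% = vehicle minus unstimulated blank difference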
# Kir21 spec = mouse Kir2.1 channel activation off-target, confirmation, selectivity assay for KCNQ2 potentiator project, cell-based, HEK293, FluxOR thallium flux; shares compounds with KCNQ2 pot; HEK293 Kir2.1, FluxOR thallium flux fluorescence; activity over 3SD threshold, % at 10 µM; 2% of 1,200 active;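 active = fluorescence ratio rise of at least 3 SD above the vehicle-control mean, seen in both replicates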;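 note: 0% = vehicle mean plus 3 SD and 100% = vehicle minus no-stimulus blank window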
# KCNQ2 W236L MoA = potentiators of retigabine-insensitive KCNQ2 W236L, mechanism study for KCNQ2 potentiator project, cell-based, rat KCNQ2 W236L, CHO, automated patch clamp | current increase over 3SD of negative controls (%), stronger effect = higher value, % at 25 µM | 10% of 940 active | automated patch clamp current | shares compounds with KCNQ2 pot;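 active = current increase at least 3 SD of the untreated controls above them in both duplicate recordings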
# An asterisk follows results filed as active; i = inactive; x = no result shown.
SMILES,KCNQ2 pot,KCNQ2 inh,Kir21 conf inh,HEK293 ctr,others
Cc1cc(C)c(NC(=O)C2CC3CCC2C3)c(C)c1 (configuration not stated),28*,i,i,i,CHO-K1 ctr=-6;KCNQ1 pot spec=-12;KCNQ2 pot confirm=112*;Kir21 spec=-21;KCNQ2 W236L MoA=i
N#C/C(C(=O)N1CCCC1)=C1/N=C(N)c2ccccc21,0.06,i,x,x,
Cc1ccc(S(=O)(=O)NC(CC(N)=O)C(=O)O)cc1 (configuration not stated),0.03,i,x,x,
CCCCCc1cc(O)c2c(C)cc(=O)oc2c1,0.22,i,x,x,
CN1CCN(c2oc(-c3ccco3)nc2S(=O)(=O)c2ccccc2)CC1,x,i,x,x,
O=C(NNC(=S)NC(=O)c1ccc(Br)cc1)c1cccc([N+](=O)[O-])c1,7.6*,i,i,i,CHO-K1 ctr=-5;KCNQ1 pot spec=-15;KCNQ2 pot confirm=-35;Kir21 spec=-38
CCc1ccc2c(CN3CCN(Cc4ccccc4)CC3)cc(=O)oc2c1,x,i,x,x,
COc1cc(C(=O)Nc2ccc3c(c2)OCO3)ccc1-n1cnnn1,0.17,i,x,x,
Nc1nc2c(s1)CCCCCCCCCC2,6*,i,64%*,70%*,CHO-K1 ctr=-40;KCNQ1 pot spec=89*;KCNQ2 pot confirm=-9;Kir21 spec=-73;KCNQ2 W236L MoA=i
Oc1ccc(CN2CCc3ccccc3C2)c2cccnc12,13*,i,32%*,i,CHO-K1 ctr=44*;KCNQ1 pot spec=-19;KCNQ2 pot confirm=1.3*;Kir21 spec=-100;KCNQ2 W236L MoA=i
CCN(CC)S(=O)(=O)c1ccc(C)c(NC(=O)COc2ccc(Cl)cc2Br)c1,0.05,i,x,x,
Cc1ccc(NC(=O)CC(O)(C(F)(F)F)C(F)(F)F)cc1,9.7*,i,i,i,CHO-K1 ctr=-6;KCNQ1 pot spec=-13;KCNQ2 pot confirm=36*;Kir21 spec=-23;KCNQ2 W236L MoA=3.0%*
O=C(Oc1c(-c2ccccc2)oc2ccccc2c1=O)c1ccccc1,x,i,x,x,
O=C(Cc1ccccc1)N/N=C/c1cc(Br)cs1,x,i,x,x,
COc1ccccc1-c1nnc2sc(-c3cnccn3)nn12,x,i,x,x,
COc1ccc(Nc2nc(N3CCCCC3)nc3ccccc23)c(OC)c1,x,i,i,i,
Cc1ccc(C(=O)N/C(=C/C=C\c2ccccc2)C(=O)NCc2ccco2)cc1,x,i,x,x,
COc1ccc2ncc(S(=O)(=O)c3ccccc3)c(N3CCN(c4ccccc4)CC3)c2c1,x,i,x,x,
CN(Cc1ccc(F)cc1)C(=O)c1cccc(S(=O)(=O)N2CCN(c3ccccc3)CC2)c1,0.01,i,x,x,
O=C(c1ccc(Cl)cc1)N1CCc2c([nH]c3ccccc23)C1C(F)(F)F (configuration not stated),8*,i,i,i,CHO-K1 ctr=16*;KCNQ1 pot spec=-10;KCNQ2 pot confirm=2.7*;Kir21 spec=-24;KCNQ2 W236L MoA=i
Cc1nnc(C)n1/N=C/c1cc(Br)cc(Br)c1O,11*,i,i,i,CHO-K1 ctr=-23;KCNQ1 pot spec=41*;KCNQ2 pot confirm=17*;Kir21 spec=-30;KCNQ2 W236L MoA=i
O=C(CNC(=O)c1cccc(Br)c1)N/N=C/c1cc(Br)cc(Br)c1O,x,i,x,x,
COc1ccc(/C=C/C(=O)N(CC(C)C)C2CCS(=O)(=O)C2)cc1 (configuration not stated),x,i,x,x,
Cn1c(-c2cccc(Br)c2)cnc1NCc1ccccc1O,5.6*,i,75%*,i,CHO-K1 ctr=2.7*;KCNQ1 pot spec=8.7*;KCNQ2 pot confirm=-13;Kir21 spec=-59
O=C(O)c1ccccc1NC(c1ccccc1)c1ccc(Cl)cc1 (configuration not stated),5.9*,i,i,i,CHO-K1 ctr=-11;KCNQ1 pot spec=16*;KCNQ2 pot confirm=-7;Kir21 spec=-42
SMILES,KCNQ2 pot,KCNQ2 inh,Kir21 conf inh,HEK293 ctr,others
COc1ccc(-c2nc3cc(C)ccn3c2NCc2ccc3c(c2)OCO3)cc1,x,i,x,x,
CCOC(=O)c1sc2ncnc(NCc3ccco3)c2c1C,14*,i,i,238%*,CHO-K1 ctr=23*;KCNQ1 pot spec=-29;KCNQ2 pot confirm=47*;Kir21 spec=-31;KCNQ2 W236L MoA=i
Cc1ccc(NC(=O)CN2CCCC2)c2c1CC(C)(C)O2,1.2,i,x,x,
Cc1c(C(=O)NC(=S)Nc2ccc3c4c(cccc24)CC3)cccc1[N+](=O)[O-],0.42,i,x,x,
CC(=O)c1cccc(NC(=O)NCc2ccc3c(c2)OCO3)c1,2.1,i,x,x,
COc1ccc(C(=O)c2ccc(OC)c3cccc(O)c23)cc1OC,x,i,x,x,
Cc1cc(Cl)c(S(=O)(=O)NC(C(=O)O)C(C)C)cc1OCC(=O)NC1CCCCC1 (configuration not stated),x,i,x,x,
COc1ccc2[nH]c(=O)c(C(c3nnnn3C3CCCCC3)N3CCN(C)CC3)cc2c1 (configuration not stated),x,i,x,x,
Cc1cc(C(F)(F)F)nc(SCC(=O)NC2CC3CCC2C3)n1 (configuration not stated),6*,i,x,x,CHO-K1 ctr=-13;KCNQ1 pot spec=-11;KCNQ2 pot confirm=43*;Kir21 spec=-54;KCNQ2 W236L MoA=i
CCCCCCCCCCOC(=O)Cn1c(COc2cccc(C)c2)[n+](C)c2ccccc21,0.86,i,i,i,
COc1ccc(OC)c(NC(=O)C(=O)NNC(=O)C23CC4CC(CC(C4)C2)C3)c1,8.7*,i,i,272%*,CHO-K1 ctr=-11;KCNQ1 pot spec=-17;KCNQ2 pot confirm=7.5*;Kir21 spec=-24;KCNQ2 W236L MoA=i
c1ccc(-c2ccccc2OCCCCN2CCCCCC2)cc1,x,i,38%*,i,
CCOC(=O)COc1nc(-c2ccco2)cc(-c2ccco2)c1C#N,x,i,x,x,
Cc1ccc(C2=NOC(=O)/C2=C\c2ccccc2)cc1,0.59,i,x,x,
NC1=NC[C@H](Cc2ccccc2)N1CCCCC1CCCCC1,x,i,32%*,i,
O=C(CC1CCCC1)Nc1ccc2c(c1)CCC2,26*,i,i,i,CHO-K1 ctr=-48;KCNQ1 pot spec=-16;KCNQ2 pot confirm=80*;Kir21 spec=-39;KCNQ2 W236L MoA=i
COCCNC(=O)/C(C#N)=C/c1cccs1,x,i,x,x,
Cc1cccc(C)c1OCc1cc(C(=O)N2CCC(C3CCCCC3)C2)no1 (configuration not stated),x,i,x,x,
CCOC(=O)N1CCN(C(=O)c2cccc(N3C(=O)NC4CC3(C)Oc3ccccc34)c2)CC1 (configuration not stated),2.8,i,x,x,
CO/N=C(/CS(=O)c1ccc(Br)cc1)c1ccc(OC)cc1 (configuration not stated),x,i,50%*,i,
c1ccc(CCNCCCOc2cccc3ccccc23)cc1,x,i,14%*,i,
Fc1ccc(NC(=S)Nc2ccccc2N2CCOCC2)cc1Cl,x,i,63%*,134%*,
Cc1cccc(OCC(=O)Nc2ccccc2N2CCCCC2)c1,x,i,x,x,
CCOc1cc(Br)c(CC(=O)NC2CCCCCC2)cc1OCC,14*,i,i,i,CHO-K1 ctr=1.1*;KCNQ1 pot spec=14*;KCNQ2 pot confirm=15*;Kir21 spec=-34;KCNQ2 W236L MoA=i
